Assay results taken from the supplement of paper PMC9433436.
± gives the standard deviation of the averaged measurements. Over roughly 4,100 sequences, “relative kcat/Km (krel) vs genomic leader AAAGAU” has its median near 1.7; the highest 2% begin near 6.5. The sample holds the highest values, similar sequences and a random draw of the others, so the mix is not that of the screen.

Target: T1, E. coli RNase P holoenzyme (M1 P RNA + rnpA protein) (UniProt P0A7Y8)
T1 sequence: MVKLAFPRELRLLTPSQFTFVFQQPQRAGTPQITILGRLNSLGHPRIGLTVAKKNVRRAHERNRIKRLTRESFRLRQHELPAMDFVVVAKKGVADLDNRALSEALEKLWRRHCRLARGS
Assay: relative kcat/Km (krel) vs genomic leader AAAGAU (relative (reference leader = 1)); higher = faster RNase P cleavage
Description: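 HTS-Kin: a pool of ptRNA-Met (21C construct) with all 4096 combinations of 5' leader nucleotides N(-6) to N(-1) was processed in vitro by E. coli RNase P (P RNA + rnpA/C5 protein) under multiple-turnover conditions at 37 C, pH 8, 17.5 mM MgCl2. Residual substrate was Illumina-sequenced at several fractions reacted, and relative kcat/Km (krel) was computed by internal competition kinetics, calibrated to the genomic leader (AAAGAU = 1). The listed hexamer is the varied N(-6)..N(-1) leader (DNA letters), and it sits between a fixed 5' stem-loop flank (GCAUGCACGAAAGUGCGUGCUAUGAA) and the mature tRNA-Met starting GGCUACGUAGCUCAGUUGG. Two technical replicates are averaged.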

[1] = fraction of substrate reacted: ~9-10% (9.79% repeat 1, 9.1% repeat 2)
[2] = fraction of substrate reacted: ~13-16% (15.68% repeat 1, 13.17% repeat 2)
[3] = fraction of substrate reacted: ~26-29% (28.66% repeat 1, 26.4% repeat 2)

Row | Sequence | relative kcat/Km [1] | relative kcat/Km [2] | relative kcat/Km [3]
1 | CGACAT | 3.05 ± 0.3 | 3.54 ± 1.1 | 4.82 ± 1.8
2 | TTCGAC | 5.66 ± 1.9 | 7.11 ± 1.7 | 10.2 ± 4.3
3 | CGCTAG | 2.34 ± 1.3 | 2.43 ± 1 | 3.4 ± 0.31
4 | CAAGAT | 1.15 ± 0.24 | 0.704 ± 0.019 | 1.49 ± 0.33
5 | TTCCGA | 4.31 ± 1.2 | 6.28 ± 2 | 9.5 ± 4.6
6 | ACCCAA | 2.3 ± 0.84 | 2.69 ± 0.25 | 4.83 ± 1.9
7 | TTGTAC | 3.78 ± 0.42 | 4.71 ± 1.3 | 7.05 ± 2.9
8 | TACTCC | 3.23 ± 0.81 | 5.06 ± 1 | 6.63 ± 2.8
9 | CACTCT | 3.97 ± 1.4 | 4.52 ± 0.75 | 6.37 ± 2.3
10 | ACGTAT | 2.73 ± 1.2 | 3.73 ± 1.2 | 5 ± 1.8
11 | CTCGGA | – | – | 0.671 ± 0.41
12 | TCCCTA | 3.22 ± 1.7 | 3.63 ± 0.34 | 4.34 ± 1.6
13 | TACTGC | 3.83 ± 1.5 | 4.1 ± 0.86 | 5.96 ± 1.5
14 | TTGCAA | 1.54 ± 0.37 | 2.13 ± 0.72 | 2.92 ± 0.97
15 | CACTGA | 2.94 ± 1.2 | 3.71 ± 0.65 | 5.8 ± 1.7
16 | ATTTAA | 3.55 ± 1.8 | 4.39 ± 0.62 | 5.24 ± 1.9
17 | TACCGA | 2.83 ± 0.7 | 4.89 ± 1.1 | 7.04 ± 2.7
18 | AGTTAT | 2.78 ± 0.19 | 4.36 ± 0.82 | 7 ± 3.2
19 | CCCCAT | 1.7 ± 1.5 | 3.312 ± 0.011 | 4.95 ± 1.3
20 | ATCAGT | – | 1.79 ± 1.8 | 2.19 ± 2.2
21 | CAACAG | – | – | 1 ± 0.52
22 | TCCGAC | 3.47 ± 0.1 | 4.91 ± 1.2 | 7.68 ± 3
23 | TTGCCT | 1.95 ± 0.52 | 1.33 ± 0.068 | 2.09 ± 0.58
24 | TACAAT | 2.84 ± 0.75 | 4.74 ± 0.94 | 7.14 ± 3.4
25 | GTTTAT | 3.69 ± 0.5 | 5.18 ± 1.8 | 8 ± 3.7

Row | Sequence | relative kcat/Km [1] | relative kcat/Km [2] | relative kcat/Km [3]
26 | TACAGC | 3.82 ± 2 | 4.94 ± 0.45 | 6.84 ± 2.6
27 | CGCGGG | 0.135 ± 0.028 | – | 0.258 ± 0.092
28 | TGATAC | 2.83 ± 0.46 | 3.97 ± 0.42 | 5.76 ± 2.1
29 | TTCACA | 4.51 ± 1.9 | 5.55 ± 0.86 | 7.72 ± 3.1
30 | TCTCGA | 3.05 ± 0.36 | 3.16 ± 0.42 | 4.89 ± 2
31 | AGCCGC | 3.07 ± 1.3 | 2.5 ± 0.098 | 4.02 ± 1.1
32 | CCTTTC | 2.13 ± 0.9 | 2.39 ± 0.27 | 3.08 ± 0.83
33 | TACTAG | 3.46 ± 2 | 3.248 ± 0.0033 | 5.53 ± 2
34 | GACCTC | 2.41 ± 0.81 | 2.49 ± 0.041 | 3.63 ± 0.74
35 | TCGTCT | 3 ± 0.94 | 2.99 ± 1.4 | 4.35 ± 1.2
36 | CACTGT | 1.07 ± 0.037 | 0.947 ± 0.35 | 1.51 ± 1.1
37 | GGTCAA | 0.981 ± 0.11 | 1.45 ± 0.14 | 1.83 ± 1.1
38 | CCAGTC | 2.41 ± 0.63 | 1.32 ± 0.76 | 1.52 ± 0.37
39 | AACCAT | 2.62 ± 1.1 | 2.62 ± 0.3 | 4.77 ± 2
40 | ATCTTG | – | 1.15 ± 0.053 | 2.716 ± 0.019
41 | GTTTTA | 2.83 ± 1.7 | 2.56 ± 0.17 | 3.52 ± 1
42 | CAGATT | 1.72 ± 0.68 | 2 ± 0.1 | 2.79 ± 0.81
43 | GGATGG | – | – | 0.8644 ± 0.0076
44 | ACTAAC | 1.48 ± 0.31 | 1.42 ± 0.44 | 2.32 ± 0.65
45 | GACTTA | 3.03 ± 0.62 | 4.15 ± 0.96 | 5.78 ± 2.2
46 | GTGCAC | 1.19 ± 0.29 | 1.29 ± 0.18 | 1.98 ± 0.6
47 | TTCTGT | – | – | 2.43 ± 1.9
48 | CTCAGA | 4.71 ± 1.4 | 5.99 ± 1 | 8.03 ± 2.7
49 | GTCAGG | 0.667 ± 0.23 | 1.03 ± 0.2 | 2.57 ± 1.1
